High-throughput results from PubChem.
Hits are enriched below; roughly 1.1% of the tested compounds scored in any of these assays.
PrPC TRFRET = reduces human prion protein on the cell surface | P04156 | cell surface PrPC, TR-FRET read-out | AID 720596 | 370,000 compounds, 0.43% hits | inhibition, % at 13.8 µM; in the data active = inhibition above about 24%; note: 0% = median of the test wells and 100% = reference compound wells
MazEF act = MazEF (E. coli) toxin RNase activation; P0AE70; FAM/BHQ RNA-DNA oligo cleavage fluorescence, 5 h; activation, % at 20 µM; 350,000 compounds, 0.32% hits; AID 504720; in the data active = activation above about 50%
Target sequence (P0AE70 whole entry, looked up): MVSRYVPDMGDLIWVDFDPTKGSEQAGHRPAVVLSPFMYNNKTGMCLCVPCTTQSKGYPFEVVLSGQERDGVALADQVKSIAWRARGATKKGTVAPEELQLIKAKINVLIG
BJeLR lethal = BJeLR cell viability loss. 300,000 compounds, 0.17% hits. inhibition, % (no concentration beside the values). BJeLR (HRASV12) viability, CellTiter-Glo ATP luminescence, 48 h. AID 1554; in the data active = inhibition above about 50%
PrP UTR inh = inhibition of PrP 5' UTR reporter expression. 340,000 compounds, 0.35% hits. cell-based PrP 5' UTR mRNA reporter, plate reader. inhibition, % (test concentration not listed); in the data active = inhibition above about 52%; note: 0 = median of the neutral control wells
An asterisk follows results filed as active; / = no result given; + = active, no number.

SMILES | PrPC TRFRET | MazEF act | BJeLR lethal | PrP UTR inh
O=C(Nc1nc2ccc(F)cc2s1)C1=COCCO1 | 0 | -7 | 33 | 7
CC(=O)OCC(=O)C1(O)CCC2C3CCC4CC(O)CCC4(C)C3C(=O)CC21C (stereo not drawn) | 5 | / | / | /
CCc1c(C)nc(N)nc1N1N=C1SC | 6 | 3 | -1 | -15
Cc1ccc(C)c(Nc2nc3c(S(=O)(=O)c4ccccc4)nnn3c3ccccc23)c1 | -7 | 135* | -2 | -11
COc1ccc(/C=N/Nc2ccc([N+](=O)[O-])cc2S(=O)(=O)N2CCN(C)CC2)cc1 | -2 | 166* | 4 | 31
CCOC(=O)CCCNC(=O)OCCCN1CCC2(CCC(c3ccccc3)CC2)C1=O (stereo not drawn) | 3 | / | / | /
CCOC(=O)CSC1=C(C#N)C(c2ccc(C)o2)CC(=O)N1 (stereo not drawn) | 14 | 5 | 37 | 55*
Cc1ccc(-c2cc(-c3ccccc3)cc(-c3ccccc3)[n+]2-c2ccccc2)cc1 | 27* | 24 | 75* | -56
COc1ccc(C(=O)n2nc(-c3ccco3)nc2SC)cc1OC | -1 | 109* | -15 | -5
CC[C@]12c3[nH]c4cc(-c5ccco5)ccc4c3CCN1C(=O)[C@@H](CC(=O)NCC13CC4CC(CC(C4)C1)C3)C[C@@H]2C(=O)N1CCN(C(=O)c2ccco2)CC1 | -1 | -5 | / | 10
COC(=O)CSc1nc2cc(OC)ccc2cc1C#N | -6 | 203* | -5 | -96
O=C(NCc1cccnc1)c1ccc(-c2cc3ccccc3oc2=O)cc1 | -40 | -17 | 66* | -55
N#Cc1c(-c2ccccc2F)cc(C2CC2)nc1SCC(=O)c1cccs1 | 6 | 65* | 2 | -9
CC(C)(C)c1ccc(/C=C(\c2nc3ccccc3[nH]2)S(=O)(=O)c2ccccc2)cc1 | / | -2 | -1 | -18
O=C(COc1cccc(Cl)c1)N/N=C\c1cc2ccccc2nc1Cl | -1 | 148* | -1 | -17
CCOC(=O)CC[C@@]1(C(=O)OCC)C[C@@H](CC(=O)N2CCCC2)C(=O)N2CCCC=C21 | 6 | / | / | /
CCOC(=O)c1c(-c2ccsc2)csc1N | -5 | 3 | -5 | -6
CCC(=O)Nc1ccc2c(c1)Cc1cc([N+](=O)[O-])ccc1-2 | -24 | 58* | / | -31
O=C(CN1C(=O)CCSc2ccccc21)Nc1ccc(Cl)cc1 | -4 | / | / | /
CCC(C)NC(=O)CSc1nnc(-c2cc(OC)c(OC)c(OC)c2)o1 (stereo not drawn) | 0 | / | / | /
COc1ccc(N(C)S(=O)(=O)c2cccc(C(=O)NC3CCCC3)c2)cc1 | 14 | 3 | -3 | -18
NC(COCc1ccccc1)c1csc(Nc2ncccn2)n1 (stereo not drawn) | 5 | / | / | /
CCCC(C(=O)NC1CCCC1)N(Cc1ccc2c(c1)OCO2)C(=O)c1snc(C(N)=O)c1N (stereo not drawn) | 0 | -1 | 3 | -16
Cc1nnsc1C(=O)N/N=C/c1ccc2ccccc2c1O | -2 | -27 | 61* | 48
C[C@H](CO)N1C[C@H](C)[C@H](CN(C)C(=O)Nc2ccc(F)cc2)Oc2ncc(Br)cc2C1=O | -1 | / | / | /
SMILES | PrPC TRFRET | MazEF act | BJeLR lethal | PrP UTR inh
O=C(O)CN1C(=O)/C(=C\c2cn(CC(=O)N3CCOCC3)c3ccccc23)SC1=S | 0 | 191* | -4 | 8
O=[N+]([O-])c1nn(-c2ccc3c(c2)OCCO3)n(O)c1=NCc1ccccc1Cl | -15 | 71* | -8 | -64
Cc1cc(C)c(C#N)c(SCc2nnc(-c3ccccc3[N+](=O)[O-])o2)n1 | -10 | 0 | 0 | -38
COc1cc(NC(=O)c2ccccc2)c(OC)cc1NC(=O)Cc1ccc(Br)cc1 | 8 | 55* | -8 | -19
Cc1ccccc1N1CCN(C(=O)CN2C(=O)CC(C)(C)S(=O)(=O)c3ccccc32)CC1 | 0 | / | / | /
CCOC(=O)CC1(Cc2ccccc2)Oc2ccccc2O1 | 3 | / | / | /
CCCCCCCN(C(=O)CCl)c1cccc(C)c1 | 6 | -3 | 92* | -24
Cc1cc(F)ccc1-c1cc(C(=O)Nc2ccc(F)cc2)[nH]n1 | 8 | / | / | /
COc1cc(/C=C(/C#N)C(=O)NCc2ccccc2)cc(OC)c1OC | -6 | 2 | -6 | 6
COc1ccc(CCC[C@@H](CCC(=O)N(c2ccccc2)c2ccccc2)CCc2ccccc2)cc1 | 1 | / | / | /
CCOC(=O)C1=C(C)NC2=C(C(=O)C(C(=O)OCC)C(c3ccco3)C2)C1c1ccccn1 (stereo not drawn) | -8 | 63* | -3 | -15
CCCCNC(=O)CCCCn1c(=S)[nH]c2c([nH]c3ccc(OC)cc32)c1=O | -2 | 2 | 2 | -47
COCCN=C1NN=C(c2cc(C)n(CC3CCCO3)c2C)CS1 (stereo not drawn) | -8 | -23 | 5 | 15
O=C(Nc1ccccc1)c1ccc(NCCc2ccccc2)c([N+](=O)[O-])c1 | 1 | + | -19 | -16
COC(=O)c1sc2nc(SCc3cccc(F)c3)n(N)c(=O)c2c1C | -4 | 133* | -2 | -42
CC(NC(=O)CN(C)S(=O)(=O)c1cccc2nsnc12)c1ccccc1 (stereo not drawn) | -26 | 97* | 6 | -12
N#Cc1ccc(-c2cccs2)nc1SCc1cccnc1 | 15 | 1 | 51* | /
COc1ccc(-c2cc(-c3ccccc3)nc(SCC(=O)Nc3ncc(C)s3)c2C#N)cc1 | 0 | -46 | -2 | -21
O=C(N[C@H](C(=O)N1CCC[C@H]1C(=O)NCCc1ccccc1Cl)c1ccccc1)C1CC1 | -4 | / | / | /
COC(=O)c1cccc(Nc2cc(C)n(-c3cccc(C(=O)OC)c3)c(=O)c2)c1 | 9 | / | / | /
CC(C)OC(=O)c1cc(C(=O)c2cc(Cl)ccc2O)coc1=N | -1 | -3 | -4 | -25
OC(CNCCC1C=Nc2ccccc21)Cn1c2ccc(Cl)cc2c2cc(Cl)ccc21 (stereo not drawn) | -8 | -27 | 105* | 2
O=C(O)CN1C(=O)/C(=C/c2ccc(SCc3ccccc3)o2)SC1=S | 0 | 123* | / | -9
N#C/C(=C/c1ccc(-c2cc(C(=O)O)cc(C(=O)O)c2)o1)c1nc2ccccc2s1 | / | / | -1 | /
O=C(C1CCN(c2ncnc3c2sc2cccc(F)c23)CC1)N1CCCCC1 | 3 | / | / | /
COc1ccc(NC(=O)c2cc([N+](=O)[O-])ccc2O)cc1 | -8 | 5 | 50 | 87*
CCc1cc2cc3c(cc2nc1SCC(=O)Nc1nccs1)OCO3 | -3 | 56* | 2 | -6
Cc1[nH]c2ccccc2c1CC(=O)Nc1ccc(Nc2cccnc2)c(-c2ccc(-c3ccccc3)cc2F)c1 | -2 | / | / | /
CCOC(=O)[C@@]12CCCC3=C1N(CCC3)C(=O)[C@H]2CC(=O)N1CCOCC1 | -10 | / | / | /
COc1cc2c(cc1OC)[C@](C)(c1ccccc1)C[C@@H]2NCC=C(C)C | 3 | / | / | /
